Screening results: PubChem BioAssay, National Center for Advancing Translational Sciences (NCATS)
RORgamma inh = blocks mouse ROR gamma transcriptional activity | P51450 | Drosophila S2 Gal4-RORgamma UAS-luciferase reporter, 20 h | Potency, µM (series often up to 53.6 µM), for inactives: top-dose activity change, negative = inhibition, usual class: inhibitors | 310,000 tested, 5.4% active | AID 2551; note: % is set by controls: 0 for no effect and ±100 for the full control effect; nearly all actives have a fitted effect of over 60% in size
Target sequence (P51450 whole entry, looked up, the tested form may be a part): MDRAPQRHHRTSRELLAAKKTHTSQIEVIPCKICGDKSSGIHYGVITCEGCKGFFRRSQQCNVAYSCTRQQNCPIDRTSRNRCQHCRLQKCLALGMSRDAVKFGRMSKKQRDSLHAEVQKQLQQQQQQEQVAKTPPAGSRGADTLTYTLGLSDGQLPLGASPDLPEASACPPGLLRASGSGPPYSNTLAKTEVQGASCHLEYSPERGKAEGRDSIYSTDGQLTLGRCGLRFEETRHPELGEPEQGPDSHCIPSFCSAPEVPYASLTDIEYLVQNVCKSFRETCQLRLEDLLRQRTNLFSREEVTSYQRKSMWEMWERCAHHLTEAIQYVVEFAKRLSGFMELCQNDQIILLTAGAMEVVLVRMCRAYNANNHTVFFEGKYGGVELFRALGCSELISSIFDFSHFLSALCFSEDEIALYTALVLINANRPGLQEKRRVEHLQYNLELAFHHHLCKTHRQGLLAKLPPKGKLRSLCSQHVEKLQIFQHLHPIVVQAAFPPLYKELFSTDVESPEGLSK
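Luminescence from a UAS-regulated Photinus luciferase reporter in stably transfected Drosophila Schneider cells is measured; decreased signal marks ROR gamma inhibition. Fusion expression is induced by 700 uM copper sulfate for 20 hr.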
Gal4-VP16 FLuc = Gal4-VP16 reporter inhibition counter-screen. Drosophila S2 Gal4-VP16 UAS-luciferase, luminescence, 20 h. Potency, µM (doses to about 53.6 µM), without a hit: at the top dose activity, negative = inhibition, actives largely listed as inhibitors. 310,000 tested, 3.5% active. AID 2546;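 note: Gal4-VP16 expression switched on by copper sulfate through the metallothionein promoter; % is set by controls: 0 for no effect and ±100 for the full control effect; nearly all actives have a fitted effect of over 50% in size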
GLP-1R inv ag = inverse agonists of human GLP-1 receptor | P43220 | HEK293 GLP-1R CRE-luciferase, luminescence, 24 h; GLP-1R form is constitutively active | Potency, µM (doses to about 38.3 µM), for inactives: at the top dose activity change, negative = inhibition, hits mostly inhibitors | 410,000 tested, 1.6% active; note: % is set by controls: 0 for no effect and ±100 for the full control effect; nearly all actives have a fitted effect of over 55% in size
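qHTS in 1536-well format: reporter HEK293 cells expressing constitutive GLP-1R activity in DMEM + 10% Nu serum, 24 hr with compounds at 37 deg C, luminescence read after 12 min with detection reagent.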
GLP-1R agonist = GLP-1 receptor (human) agonism. P43220. HEK293 GLP-1R CRE-luciferase, luminescence, 4-6 h; cells express a hypersensitive GLP-1R form. Potency, µM (highest dose often 45.6 µM), for inactives: at the highest dose activation, actives largely listed as activators. 380,000 tested, 0.007% active. AID 624172; note: % of control where 0% means no effect
HEK293 tox = cytotoxicity in counter-screen for GLP-1R inverse agonists; HEK293 cAMP-luciferase reporter cells, luminescence, 24 h; Potency, µM (series often up to 38.3 µM), for inactives: top-dose activity change, negative = inhibition, usual class: inhibitors; 410,000 tested, 0.13% active;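 note: loss of luciferase light is scored as toxicity; % is set by controls: 0 for no effect and ±100 for the full control effect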
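Compound-treated cells are incubated 24 hr at 37 deg C under 5% CO2 after a 12 hour attachment period, then luciferase detection reagent is added and luminescence is measured following 12 min at room temperature; lowered signal indicates toxicity.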
* = called active by the depositor; i = inactive; ? = inconclusive; / = no result shown; ! = not confirmed by another sample; [ ] = remark or other dose. An excerpt weighted towards active compounds, which were near 5.9% of everything screened. Calls come from the whole dose curve; as a rule, active = well fitted curve in the direction sought with a large enough effect; inconclusive = small, poorly fitted or top-dose-only effect, or another doubt; inactive = no such curve, though single readings can be large; an effect the other way counts as inactive or inconclusive. Potency is the fitted concentration of half-maximal effect.

SMILES	RORgamma inh	Gal4-VP16 FLuc	GLP-1R inv ag	GLP-1R agonist	HEK293 tox
CC(=O)Oc1c(-c2ccc(Br)o2)oc2ccccc2c1=O	7.08µM*	7.08µM*	5.62µM*	0.1%	i
Cc1ccc(/C=N/NC(=O)Cc2ccc(Cl)cc2)c(O)c1	0.224µM*	0.562µM*	?	-7.1%	?
CC(C)(C)C(=O)Cn1c(=N)n(Cc2ccccc2Cl)c2ccccc21	4.47µM*	?	?	10.0%	-14.4%
COCC(=O)N1CCC[C@@]2(CCN(Cc3cc(C(F)(F)F)cc(C(F)(F)F)c3)C2)C1	-24.1%	6.8%	/	/	/
CCOc1ccc(-n2c(N)c(C(=O)NCc3ccco3)c3nc4ccccc4nc32)cc1	?	1.3%	?	-0.9%	196.7%
O=C(NC(Cc1ccccc1)C(=O)N1CCc2ccccc2C1)c1ccccc1 (stereo not drawn)	3.6%	20.9%	8.91µM*	12.8%	1.6%
O=S(=O)(c1ccc(Cl)cc1)c1nnn2c1nc(N1CCCCC1)c1sccc12	/	/	3.5%	/	27.0%
CCCC(=O)NC(C)c1nc2ccccc2n1C (stereo not drawn)	3.9%	4.0%	8.8%	-0.6%	-0.9%
Cc1cc(C(F)(F)F)nn1CC(=O)NNC(=S)NCC(C)C	7.08µM*	-19.8%	0.0%	-7.6%	6.0%
COc1cccc(NC(=O)CN(C)C(=O)c2ccc(-c3ccccc3Cl)o2)c1	14.5%	-13.6%	8.91µM*	7.2%	-6.2%
Nc1nc(Nc2ccccc2F)sc1C(=O)c1ccc(Cl)cc1	/	/	?	/	0.8%
CN[C@H](CC(C)C)C(=O)N[C@H]1C(=O)N[C@@H](CC(N)=O)C(=O)N[C@H]2C(=O)N[C@H]3C(=O)N[C@H](C(=O)N[C@H](C(=O)O)c4cc(O)cc(O)c4-c4cc3ccc4O)[C@H](O)c3ccc(c(Cl)c3)Oc3cc2cc(c3O[C@@H]2OC(CO)[C@@H](O)[C@H](O)[C@H]2O[C@H]2C[C@](C)(N)[C@H](O)[C@H](C)O2)Oc2ccc(cc2Cl)[C@H]1O (stereo partly drawn)	/	/	/	-3.8%	/
O=C(NCCc1ccccc1)C(=O)NCC(c1cccnc1)N1CCN(c2ccccc2)CC1 (stereo not drawn)	/	/	-27.6%	/	-11.5%
CCOC(=O)N/N=C\c1ccccc1OC/C=C/c1ccccc1	?	10.9%	?	12.8%	-12.2%
Cc1nc2ccccc2n1CC(O)COc1ccc(C(=O)O)cc1 (stereo not drawn)	/	/	-8.0%	/	-1.8%
N#Cc1ccccc1N/C=C/C(=O)c1ccc(Cl)cc1	/	/	6.31µM*	10.9%	-1.5%
COC(=O)/C=C1\S/C(=N/N=C/c2ccc(Cl)cc2)NC1=O	-7.1%	-11.6%	4.4%	-0.2%	-8.6%
CCOC(=O)CCN1C(=O)[C@H]2[C@H]3[C@H](O)[C@H](O)C/C(=N/OC/C=C(\C)CCC=C(C)C)[C@H]3CC[C@@H]2C1=O	-4.6%[10 µM]	-7.0%[10 µM]	/	/	/
COc1cccc(OC)c1/C(O)=C(\C#N)c1nc2ccccc2[nH]1	3.4%	-8.0%	-7.3%	-0.6%	-6.1%
Cc1cccc2cc(CN(Cc3ccccc3)C(=O)c3cccc(F)c3)c(Cl)nc12	40.8%	-4.1%	11.2µM*	-1.6%	-5.7%
O=C(Nc1cc(Cl)cc(Cl)c1)c1cc(S(=O)(=O)N2CCC3(CC2)OCCO3)ccc1F	/	/	?	/	-6.5%
C[C@]12C=CC(=O)C=C1CCC1C2C(=O)C[C@]2(C)C1CC[C@]2(O)C(=O)CO (stereo partly drawn)	9.6%	0.6%	/	/	/
CCC(Sc1nc(-c2ccccc2F)nc2c1Cc1c(CO)cnc(C)c1O2)C(=O)Nc1cc(C)ccc1C (stereo not drawn)	/	/	3.1%	/	2.0%
O=C(NC1CCN(Cc2ccccc2)C1)c1cc(COc2ccc(F)cc2F)on1 (stereo not drawn)	13.0%	-8.6%	?	12.7%	0.7%
COc1ccc(CCNC(=S)Nc2cccc(C)c2C)cc1	3.98µM*	7.94µM*	-6.8%	-1.0%	?
SMILES	RORgamma inh	Gal4-VP16 FLuc	GLP-1R inv ag	GLP-1R agonist	HEK293 tox
CCCN(C(=O)Cn1cnc2sc(C)c(S(=O)(=O)N3CCN(c4ncccn4)CC3)c2c1=O)c1cccc(C)c1	/	/	12.6%	1.0%	-2.2%
COc1ccccc1C1CN=NC12CCCc1ccccc1C2=O (stereo not drawn)	-26.7%	-11.6%	7.08µM*	-5.9%	-4.8%
COc1ccc2c(c1)O[C@@H](c1ccc3c(c1)OCO3)[C@H](OC(=O)NCc1ccc3c(c1)OCO3)C2=O	-8.6%	-8.9%	/	/	/
Cc1ccc(-c2cccc(C3CC=CC4C3C(=O)N(Cc3ccccc3)C4c3cc(C)ccc3F)c2)cc1 (stereo not drawn)	?	-1.1%	4.47µM*	-4.1%	-20.4%
Cc1cccc(N2CCN(S(=O)(=O)c3ccc(-c4cnc(C5CC5)o4)cc3)CC2)c1C	/	/	11.2µM*	/	0.2%
O=C(N/N=C\c1ccc(Sc2ccccn2)o1)c1cccc(F)c1	10µM*	-15.0%	?	3.1%	-6.7%
CN1CCN(C(=S)NC(=O)c2ccc(Cl)cc2)CC1	0.398µM*	1µM*	?	1.4%	?
COc1cccc(C(=O)O/N=C(\N)c2ccccn2)c1OC	?	-28.5%	7.94µM*	-9.5%	10.3%
O=C(NC(Cc1ccccc1)C(=O)O)c1ccccc1 (stereo not drawn)	8.9%	-1.0%	13.1%	-5.5%	0.1%
Cc1ccc(CNC(=O)Cn2c(=O)n(-c3ccc(C)cc3)c(=O)c3c2c2cc(C)ccc2n3C)cc1	/	/	0.7%	-0.8%	-3.0%
COc1ccc(-c2ccc(C)cc2)cc1C1C2C=CCCC2(C)C(=O)N1Cc1ccccc1 (stereo not drawn)	?	-7.6%	/	/	/
S=c1[nH]nc(Cc2noc3ccccc23)n1-c1ccc(Cl)cc1	?	-8.2%	-12.8%	-0.3%	13.2%
COc1cccc(-c2c(C(=O)N/N=C/c3sccc3C)nnn2-c2nonc2N)c1	8.91µM*	22.4µM*	?	-0.8%	-13.7%
O=C(O)c1ccc(S(=O)(=O)N2CCCc3ccccc32)cc1	10.2%	-2.2%	1.5%	0.6%	3.0%
O=c1c2c([N+](=O)[O-])cc([N+](=O)[O-])cc2sn1-c1ccc(Br)cc1	8.91µM*	10µM*	-43.9%	-1.4%	-61.5%
Cn1nc([N+](=O)[O-])nc1S(C)(=O)=O	5.01µM*	?	?	-0.9%	-22.9%
CCc1cccc(NC(=O)C2Cc3ccccc3N2C(=O)c2ccccc2)c1 (stereo not drawn)	/	/	?	/	-2.6%
CCC(/C=C/C(C)C1CCC2C3CCC4=CC(=O)CC[C@@]4(C)C3CC[C@@]12C)C(C)C (stereo partly drawn)	27.9%	4.0%	/	/	/
O=C(Nc1cccc(-c2nnc(-c3ccco3)o2)c1)C(c1ccccc1)c1ccccc1	13.8%	-13.6%	8.91µM*	-1.6%	10.9%
Nc1nc(-c2ccccc2)c(CCCOc2ccc(NC(=O)CBr)cc2)c(=O)[nH]1	/	/	25.7%	2.8%	10µM*
Cc1ccsc1/C=N/NC(=O)c1ccc2ccccc2c1	3.16µM*	5.62µM*	-2.2%	0.0%	-22.9%
